Screening data from PubChem.
HCMV inh = blocks human cytomegalovirus replication; HFF cells, HCMV-luciferase reporter, 72 h; hits give low values; activity change, negative = inhibition, % at 57.5 µM; 4.5% of 410,000 active; AID 1259415; in the data active = activity change below about -60%; inconclusive = no clear call, values can overlap the other calls; inactive = above about -39%
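Two compound doses tested in HFFs infected with HCMV-luciferase, MOI 1 PFU/cell, 72 h at 37C. Lysate luminescence read with OneGlo; data normalized against buffer-only and 10uM Salinomycin inhibitor controls.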
Pf growth 96h = P. falciparum growth inhibition at 96 hours | 6.9% of 320,000 active | P. falciparum luciferase reporter growth, 96 h | Potency, µM (titrated, usually from 28.7 µM), hits mostly inhibitors | AID 504834
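Luminescence readout: decreased luciferase signal marks inhibited growth of reporter-expressing P. falciparum in infected red cells (2% hematocrit, 0.05% parasitemia final), exposed to compound two generations (96 h, 37 C, 5% CO2).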
LASV entry inh = Lassa virus entry inhibition. Potency, µM (titrated, usually from 37.9 µM), hits mostly inhibitors. Lassa virus pseudotype entry inhibition, cell reporter. 1.2% of 300,000 active; calls by dose curve; tested in HEK293 cells; note: nearly all actives have a fitted effect of over 50% in size
HCV inh = HCV inhibition | Potency, µM (highest dose often 41.8 µM), most hits filed as inhibitors | AID 651820 | 3.4% of 340,000 active | Huh7.5.1 HCVcc-Cre infection, luciferase reporter, 44 h
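Antiviral activity was scored by luciferase reporter output from cells infected with HCVcc-Cre (~0.5 moi) in presence of compound, 44 h infection period, cells seeded 1,000/well 4 h prior.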
Pf growth 48h = inhibits P. falciparum growth in the first generation, 48 h; P. falciparum luciferase growth in erythrocytes, 48 h; Potency, µM (doses to about 28.7 µM), most hits filed as inhibitors; 5.9% of 310,000 active; AID 504832
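A one-generation exposure of luciferase-tagged malaria parasites in RPMI 1640/Albumax erythrocyte culture, 37 C and 5% CO2. Inhibition is inferred from decreased luminescence after adding detection reagent.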
MARV entry inh = inhibitors of Marburg virus binding or cell entry; 1.8% of 300,000 active; Marburg virus pseudotyped entry inhibition, cell reporter; Potency, µM (highest dose often 37.8 µM), most hits filed as inhibitors; calls by dose curve; tested in HEK293 cells
Numbers stand for hits; [ ] = remark or other dose. Rows were chosen to be rich in hits. Some 14% of all compounds tested hit in one or more screens of this group. Unless noted, calls come from the whole dose curve; as a rule, active = well fitted inhibition curve with a large enough effect; inconclusive = small, poorly fitted or top-dose-only effect, or another doubt; inactive = no such curve, though single readings can be large or run the other way.

What do the screens show for `Cc1cccc(NC(=O)NCCOCCn2c(=O)oc3ccccc32)c1C`?
HCMV inh: inactive; LASV entry inh: inactive; MARV entry inh: inactive

How did Cc1cccc(N(CC(=O)Nc2ccccc2C(F)(F)F)S(=O)(=O)c2ccccc2)c1C do in these assays?
HCMV inh: inactive; LASV entry inh: inconclusive; MARV entry inh: inconclusive

Results for O=C(CN(c1ccc(F)cc1)S(=O)(=O)c1ccc2c(c1)OCCO2)N1CCOCC1 ?
HCMV inh: inactive; Pf growth 96h: 1µM; HCV inh: inactive; Pf growth 48h: inactive

Results for CC(C)=CCCC(C)=CCN1C(=O)[C@@]2(CC(C)=C[C@@H](COCc3ccccc3)O2)c2ccccc21 ?
MARV entry inh: inactive

What do the screens show for `Cc1c(CC(=O)NCCCC(=O)O)c(=O)oc2cc3c(cc12)CCC(C)(C)O3`?
HCMV inh: -86.2; Pf growth 96h: inconclusive; LASV entry inh: inconclusive; HCV inh: inactive; Pf growth 48h: 2.62µM; MARV entry inh: inconclusive

Results for O=C(C1CCC(Cn2c(=S)[nH]c3ccccc3c2=O)CC1)N1CCOCC1 (stereo not drawn) ?
HCMV inh: inactive; Pf growth 96h: inactive; LASV entry inh: inactive; HCV inh: inactive; Pf growth 48h: inactive; MARV entry inh: inactive

What do the screens show for `CCOc1ccc(CN2CCNC(=O)C2CC(=O)NCCc2cnccn2)cc1` (stereo not drawn)?
HCMV inh: inactive; Pf growth 96h: inactive; LASV entry inh: inconclusive; HCV inh: inactive; Pf growth 48h: inactive; MARV entry inh: inactive

How did COCCNC(=O)C(=O)NCC(c1ccc2c(c1)OCO2)N1CCOCC1 (stereo not drawn) do in these assays?
HCMV inh: inactive; LASV entry inh: inactive

How did CCOc1cc2[nH]c(=S)n(Cc3ccc(C(=O)O)cc3)c(=O)c2cc1OCC do in these assays?
HCMV inh: inactive; Pf growth 96h: 9.3µM; HCV inh: inactive; Pf growth 48h: inactive

What do the screens show for `Cc1ccc(S(=O)(=O)N2CCN(CCNC(=O)C(=O)Nc3ccc(F)cc3)CC2)cc1`?
HCMV inh: -67; Pf growth 96h: inactive; LASV entry inh: inactive; HCV inh: inactive; Pf growth 48h: inactive; MARV entry inh: inconclusive

What do the screens show for `Cc1ccc(OCC(=O)NC2CCCCCC2)cc1C`?
HCMV inh: inactive; Pf growth 96h: 10µM; HCV inh: inactive; Pf growth 48h: inactive

Results for CCOC(=O)c1cccn1C1C(=O)N(Cc2ccc(C(C)C)cc2)c2ccc(Cl)cc21 (stereo not drawn) ?
HCMV inh: inactive

What do the screens show for `CNC(=S)N1CCN(c2nc(-c3cccc(OC)c3)cs2)CC1`?
HCMV inh: inactive; Pf growth 96h: 12µM; HCV inh: inconclusive; Pf growth 48h: inactive

Results for CC(C)c1cc(C(C)C)c(S(=O)(=O)N2CCNCC2)c(C(C)C)c1 ?
HCMV inh: inactive; LASV entry inh: inconclusive; HCV inh: inactive; MARV entry inh: 10µM

How did O=C(Nc1cccc([N+](=O)[O-])c1)c1cc2ccccc2cc1O do in these assays?
HCMV inh: -100.5; Pf growth 96h: 1.85µM; HCV inh: 5.62µM; Pf growth 48h: 5.22µM

How did COC(=O)[C@@]12C[C@@H](CC(=O)NCc3ccccc3)C(=O)N(Cc3ccc4c(c3)OCO4)C1=CCC(C)(C)C2 do in these assays?
HCMV inh: inactive

Results for O=c1cc(O)c2ccccc2n1Cc1ccccc1F ?
HCMV inh: inactive; Pf growth 96h: inactive; LASV entry inh: inactive; HCV inh: inactive; Pf growth 48h: inactive; MARV entry inh: inactive

How did O=C(NCC1CCCO1)C(c1ccco1)N(Cc1ccc(F)cc1)C(=O)CN1C(=O)c2ccccc2S1(=O)=O (stereo not drawn) do in these assays?
HCMV inh: inactive; Pf growth 96h: inactive; LASV entry inh: inactive; HCV inh: inactive; Pf growth 48h: inactive; MARV entry inh: inactive

Results for CCC(C)n1c(SCC(=O)/C(C#N)=C(\C)N)nc2ccccc2c1=O (stereo not drawn) ?
HCMV inh: inactive; Pf growth 96h: 9.3µM; LASV entry inh: inconclusive; HCV inh: inactive; Pf growth 48h: inactive; MARV entry inh: inconclusive

Results for COC(=O)c1ccc(-n2c(C)nc(=O)c(-c3ccccc3)c2C)cc1 ?
HCMV inh: inactive; Pf growth 96h: inactive; LASV entry inh: inactive; HCV inh: inactive; Pf growth 48h: inconclusive; MARV entry inh: inactive
